Data reported in the supplement of paper PMC10849652.
The full data set covers some 7,900 targets. This sample favours those with a hit. About 0.6% of all pairs of compound and target were hits.

What was measured:
Experiment in all cases: log2 fold change, soluble protein after heating vs DMSO (PISA); higher = thermal stabilisation; K562 cells, 10 uM, 30 min; active = over 0.2 and 3.5 SD of the protein, either way, in both replicates (recomputed)
[1] = compound: CC1=C(C=C(C=C1)NC(=O)C2=CC(=CC=C2)C(C)(C)C#N)NC3=CC4=C(C=C3)N=CN(C4=O)C
Procedure, shortened: (§1)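 Aliquots of K562 cells (2×10^6 cells/mL) treated with 10 μM compound for 30 min were heated for 3 min over 48°C-58°C. After pooling and extraction in PBS with 0.5% NP-40 at 4°C, soluble protein from a 21,000xg, 90 min spin was quantified by TMTpro 16plex LC-MS/MS with channel sums equalised. Thermal stability is expressed against control samples, from duplicates, as a log2 fold change.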

[2] = compound: CC1=C(C=C(C=C1)NC(=O)C2=CC(=CC=C2)N(C)C)NC(=O)C3=CC=C(C=C3)O
Procedure, shortened: as §1

[3] = compound: CC1=CC=C(C=C1)SC2=C3C=C(SC3=CN=C2)C(=O)N
Procedure, shortened: as §1

[4] = compound: CC1=NC(=CC=C1)C2=C(N=C(N2)C(C)(C)C)C3=CC4=NC=CN=C4C=C3
Procedure, shortened: as §1

Nexturastat A = compound: CCCCN(Cc1ccc(C(=O)NO)cc1)C(=O)Nc1ccccc1 [Nexturastat A]
Procedure, shortened: as §1

vemurafenib = compound: CCCS(=O)(=O)Nc1ccc(F)c(C(=O)c2c[nH]c3ncc(-c4ccc(Cl)cc4)cc23)c1F [vemurafenib]
Procedure, shortened: as §1

[5] = compound: CCCS(=O)(=O)Nc1ccc(F)c(C(=O)c2c[nH]c3ncc(Cl)cc23)c1F
Procedure, shortened: as §1

[6] = compound: CCCc1cc(C)[nH]c(=O)c1CNC(=O)c1cc(-c2ccnc(N3CCN(C)CC3)c2)cc2c1cnn2C(C)C
Procedure, shortened: as §1

givinostat = compound: CCN(CC)Cc1ccc2cc(COC(=O)Nc3ccc(C(=O)NO)cc3)ccc2c1 [givinostat]
Procedure, shortened: as §1

barasertib = compound: CCN(CCCOc1ccc2c(Nc3cc(CC(=O)Nc4cccc(F)c4)[nH]n3)ncnc2c1)CCOP(=O)(O)O [barasertib]
Procedure, shortened: as §1

[7] = compound: CC[C@@H]1C(=O)N(C)c2cnc(Nc3ccc(C(=O)NC4CCN(C)CC4)cc3OC)nc2N1C1CCCC1
Procedure, shortened: as §1

volasertib = compound: CC[C@@H]1C(=O)N(C)c2cnc(Nc3ccc(C(=O)N[C@H]4CC[C@H](N5CCN(CC6CC6)CC5)CC4)cc3OC)nc2N1C(C)C [volasertib]
Procedure, shortened: as §1

[8] = compound: CC[C@H](C)N1C=C(C2=C(C=C(C=C21)C3=CN=C(C=C3)N4CCNCC4)C(=O)NCC5=C(C=C(NC5=O)C)C)C
Procedure, shortened: as §1

epoxomicin = compound: CC[C@H](C)[C@@H](C(=O)N[C@@H]([C@@H](C)O)C(=O)N[C@@H](CC(C)C)C(=O)[C@]1(CO1)C)NC(=O)[C@H]([C@@H](C)CC)N(C)C(=O)C [epoxomicin]
Procedure, shortened: as §1

[9] = compound: CCn1c(C(=O)N(C2CC2)C2CC2)cc2c3c(ncn3C)c(Nc3cc(C)n(C)n3)nc21
Procedure, shortened: as §1

[10] = compound: CCn1cc(-c2ccnc3[nH]c(-c4cccc(CN(C)C)c4)cc23)c(-c2ccc(NC(=O)N(C)C)cc2)n1
Procedure, shortened: as §1

[11] = compound: CN(C)CC(=O)Nc1ccc2[nH]c(=O)c3ccccc3c2c1
Procedure, shortened: as §1

rosiglitazone = compound: CN(CCOC1=CC=C(C=C1)C[C@H]2C(=O)NC(=O)S2)C3=CC=CC=N3 (racemic) [rosiglitazone]
Procedure, shortened: as §1

[12] = compound: CN1C2=C(C3=C1C(=O)N(N=C3)CC4=CC(=CC=C4)N)SC(=C2)S(=O)C
Procedure, shortened: as §1

[13] = compound: CN1CCC(CNc2ccc3ncc(-c4cccc(OC(F)(F)F)c4)n3n2)CC1
Procedure, shortened: as §1

Measured: log2 fold change

ARAF (UniProt P10398)
Chain of UniProt P10398 (P10398 whole entry, looked up): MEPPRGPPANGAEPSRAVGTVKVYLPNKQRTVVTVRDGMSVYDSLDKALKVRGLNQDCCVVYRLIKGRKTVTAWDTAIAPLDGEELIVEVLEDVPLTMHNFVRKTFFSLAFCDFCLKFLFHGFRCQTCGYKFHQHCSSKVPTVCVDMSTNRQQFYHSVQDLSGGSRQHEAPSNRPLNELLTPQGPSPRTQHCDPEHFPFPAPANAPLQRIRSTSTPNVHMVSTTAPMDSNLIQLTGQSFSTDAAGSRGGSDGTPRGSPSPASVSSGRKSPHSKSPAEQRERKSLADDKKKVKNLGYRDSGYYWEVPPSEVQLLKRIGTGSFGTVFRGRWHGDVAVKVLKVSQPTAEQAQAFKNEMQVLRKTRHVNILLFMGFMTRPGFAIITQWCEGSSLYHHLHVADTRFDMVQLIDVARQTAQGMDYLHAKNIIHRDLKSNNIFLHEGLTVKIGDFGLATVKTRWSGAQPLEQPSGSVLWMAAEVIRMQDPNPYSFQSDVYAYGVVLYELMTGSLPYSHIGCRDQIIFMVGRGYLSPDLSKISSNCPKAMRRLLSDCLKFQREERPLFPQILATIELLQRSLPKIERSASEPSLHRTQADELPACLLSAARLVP
inactive: [1] 0.063 | [2] -0.049 | [3] -0.069 | [4] -0.007 | Nexturastat A 0.003 | vemurafenib 0.064 | [5] 0.123 | [6] 0.019 | givinostat 0.029 | barasertib 0.074 | [7] 0.053 | volasertib 0.311 | [8] 0.129 | epoxomicin 0.013 | [9] -0.041 | [10] -0.002 | [11] 0.054 | rosiglitazone 0.047 | [12] -0.025 | [13] -0.132

B4GALNT1 (UniProt Q00973)
Chain of UniProt Q00973 (Q00973 whole entry, looked up): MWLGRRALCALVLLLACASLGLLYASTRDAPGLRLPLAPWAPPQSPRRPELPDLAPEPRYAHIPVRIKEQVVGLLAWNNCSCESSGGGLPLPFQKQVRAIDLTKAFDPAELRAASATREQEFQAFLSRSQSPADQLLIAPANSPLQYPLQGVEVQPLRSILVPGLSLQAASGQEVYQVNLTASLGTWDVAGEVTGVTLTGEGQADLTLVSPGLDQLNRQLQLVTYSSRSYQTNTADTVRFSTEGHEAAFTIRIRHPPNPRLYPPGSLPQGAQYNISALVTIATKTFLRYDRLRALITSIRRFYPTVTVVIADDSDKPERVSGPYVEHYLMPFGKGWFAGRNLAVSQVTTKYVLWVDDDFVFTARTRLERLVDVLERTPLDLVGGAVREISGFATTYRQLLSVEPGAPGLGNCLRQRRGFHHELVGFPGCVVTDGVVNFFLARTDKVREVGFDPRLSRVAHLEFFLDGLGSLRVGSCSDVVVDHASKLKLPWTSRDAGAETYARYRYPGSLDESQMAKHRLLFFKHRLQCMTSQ
inactive: [1] 0.075 | [2] -0.028 | [3] -0.109 | [4] 0.005 | Nexturastat A 0.096 | vemurafenib -0.172 | [5] -0.044 | [6] -0.028 | givinostat -0.123 | barasertib 0.104 | [7] -0.243 | volasertib -0.097 | [8] -0.115 | epoxomicin -0.059 | [9] 0.078 | [10] 0.01 | [11] 0.143 | rosiglitazone 0.025 | [12] -0.103 | [13] 0.173

BAP1 (UniProt Q92560)
Chain of UniProt Q92560 (Q92560 whole entry, looked up): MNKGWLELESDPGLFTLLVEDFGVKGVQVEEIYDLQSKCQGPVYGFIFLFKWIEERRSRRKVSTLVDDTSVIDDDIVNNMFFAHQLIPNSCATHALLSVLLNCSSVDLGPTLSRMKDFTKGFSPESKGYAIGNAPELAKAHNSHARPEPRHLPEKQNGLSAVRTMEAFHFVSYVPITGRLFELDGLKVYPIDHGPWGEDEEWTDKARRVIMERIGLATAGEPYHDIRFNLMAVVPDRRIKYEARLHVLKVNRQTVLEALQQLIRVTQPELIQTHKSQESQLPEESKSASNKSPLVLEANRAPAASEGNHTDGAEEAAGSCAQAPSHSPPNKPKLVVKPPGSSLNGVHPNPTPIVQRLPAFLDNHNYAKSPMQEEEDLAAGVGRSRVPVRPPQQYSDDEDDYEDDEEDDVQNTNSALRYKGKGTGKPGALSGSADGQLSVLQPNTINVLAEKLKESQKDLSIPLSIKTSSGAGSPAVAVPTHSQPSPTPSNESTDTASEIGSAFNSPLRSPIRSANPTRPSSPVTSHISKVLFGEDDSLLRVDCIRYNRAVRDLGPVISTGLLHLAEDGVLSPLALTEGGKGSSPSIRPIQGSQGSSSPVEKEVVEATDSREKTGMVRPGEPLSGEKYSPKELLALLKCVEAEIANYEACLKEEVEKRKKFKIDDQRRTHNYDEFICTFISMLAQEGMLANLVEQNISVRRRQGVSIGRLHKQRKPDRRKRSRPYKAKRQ
active: Nexturastat A 0.403 | givinostat 0.495
inactive: [1] -0.067 | [2] -0.088 | [3] -0.149 | [4] -0.058 | vemurafenib -0.089 | [5] -0.055 | [6] 0.085 | barasertib -0.019 | [7] -0.037 | volasertib 0.13 | [8] 0 | epoxomicin -0.092 | [9] -0.019 | [10] 0.101 | [11] -0.093 | rosiglitazone 0.021 | [12] 0.047 | [13] 0.055

AKAP8 (UniProt O43823)
Chain of UniProt O43823 (O43823 whole entry, looked up): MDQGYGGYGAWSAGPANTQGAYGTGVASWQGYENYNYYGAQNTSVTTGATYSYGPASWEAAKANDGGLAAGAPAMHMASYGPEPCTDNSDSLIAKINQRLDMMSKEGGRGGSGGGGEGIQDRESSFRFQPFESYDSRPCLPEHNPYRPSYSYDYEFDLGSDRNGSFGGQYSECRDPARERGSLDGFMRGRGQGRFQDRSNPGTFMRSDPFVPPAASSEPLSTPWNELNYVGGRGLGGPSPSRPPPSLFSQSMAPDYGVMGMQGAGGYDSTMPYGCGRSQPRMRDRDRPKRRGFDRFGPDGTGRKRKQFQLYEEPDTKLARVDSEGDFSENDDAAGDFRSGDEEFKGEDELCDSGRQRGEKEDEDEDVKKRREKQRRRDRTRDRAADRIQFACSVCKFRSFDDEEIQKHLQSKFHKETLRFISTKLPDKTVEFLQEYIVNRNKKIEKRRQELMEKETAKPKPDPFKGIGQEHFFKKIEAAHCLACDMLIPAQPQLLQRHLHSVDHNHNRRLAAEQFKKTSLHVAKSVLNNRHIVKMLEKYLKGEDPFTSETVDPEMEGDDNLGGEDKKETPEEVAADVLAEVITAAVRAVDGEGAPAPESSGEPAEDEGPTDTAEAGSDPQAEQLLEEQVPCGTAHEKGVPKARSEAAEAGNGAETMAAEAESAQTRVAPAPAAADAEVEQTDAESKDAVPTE
inactive: [1] -0.082 | [2] 0.029 | [3] -0.03 | [4] -0.009 | vemurafenib -0.062 | [5] -0.05 | [6] -0.034 | givinostat -0.027 | barasertib 0.024 | [7] 0.069 | [8] -0.017 | epoxomicin 0.003 | [9] 0.02 | [10] 0.026 | [11] -0.03 | rosiglitazone 0.017 | [12] 0 | [13] -0.131
active: Nexturastat A 0.313 | volasertib -0.268

ARF4 (UniProt P18085)
Chain of UniProt P18085 (P18085 whole entry, looked up): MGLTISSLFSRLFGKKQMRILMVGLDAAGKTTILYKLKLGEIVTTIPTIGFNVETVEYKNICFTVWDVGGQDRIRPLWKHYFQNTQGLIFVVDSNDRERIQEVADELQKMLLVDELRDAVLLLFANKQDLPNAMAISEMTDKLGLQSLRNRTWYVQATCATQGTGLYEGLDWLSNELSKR
inactive: [1] 0.022 | [2] -0.014 | [3] 0 | [4] 0.012 | Nexturastat A -0.095 | vemurafenib 0.02 | [5] 0.022 | [6] 0.023 | givinostat 0.016 | barasertib 0.048 | [7] 0.064 | volasertib 0.094 | [8] 0.009 | epoxomicin 0.112 | [9] -0.008 | [10] 0.014 | [11] 0.041 | rosiglitazone -0.033 | [12] -0.076 | [13] 0.097

ABHD17A isoform 2 (UniProt Q96GS6)
inactive: [1] -0.004 | [2] -0.031 | [3] 0.035 | [4] -0.068 | Nexturastat A 0.034 | vemurafenib -0.039 | [5] -0.032 | [6] -0.021 | givinostat -0.313 | barasertib 0.016 | [7] -0.072 | volasertib -0.172 | [8] -0.084 | epoxomicin -0.057 | [9] -0.058 | [10] -0.17 | [11] -0.067 | rosiglitazone 0.009 | [12] -0.015
active: [13] -0.377

ASNS (UniProt P08243)
inactive: [1] 0.008 | [2] 0.007 | [3] 0.026 | [4] 0.025 | Nexturastat A -0.045 | vemurafenib 0.007 | [5] 0.013 | [6] 0 | givinostat -0.004 | barasertib -0.004 | [7] -0.01 | volasertib 0.015 | [8] 0.008 | epoxomicin 0.021 | [9] 0.008 | [10] -0.051 | [11] -0.008 | rosiglitazone 0.003 | [12] -0.064 | [13] -0.037

BID isoform 2 (UniProt P55957)
Chain of UniProt P55957 (P55957 whole entry, looked up): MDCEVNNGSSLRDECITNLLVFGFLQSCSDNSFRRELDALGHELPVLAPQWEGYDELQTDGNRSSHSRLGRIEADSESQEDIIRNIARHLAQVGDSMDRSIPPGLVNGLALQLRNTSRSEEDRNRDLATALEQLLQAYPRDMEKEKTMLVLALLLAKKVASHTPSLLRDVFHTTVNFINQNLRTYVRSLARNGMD
inactive: [1] -0.054 | [2] -0.02 | [3] 0.029 | [4] 0.012 | Nexturastat A -0.056 | vemurafenib 0.117 | [5] 0.001 | [6] 0.016 | givinostat -0.001 | barasertib -0.01 | [7] 0.013 | volasertib -0.196 | [8] -0.022 | epoxomicin -0.036 | [9] -0.022 | [10] 0.045 | [11] 0.042 | rosiglitazone 0.001 | [12] -0.068 | [13] -0.048

BZW2 (UniProt Q9Y6E2)
Chain of UniProt Q9Y6E2 (Q9Y6E2 whole entry, looked up): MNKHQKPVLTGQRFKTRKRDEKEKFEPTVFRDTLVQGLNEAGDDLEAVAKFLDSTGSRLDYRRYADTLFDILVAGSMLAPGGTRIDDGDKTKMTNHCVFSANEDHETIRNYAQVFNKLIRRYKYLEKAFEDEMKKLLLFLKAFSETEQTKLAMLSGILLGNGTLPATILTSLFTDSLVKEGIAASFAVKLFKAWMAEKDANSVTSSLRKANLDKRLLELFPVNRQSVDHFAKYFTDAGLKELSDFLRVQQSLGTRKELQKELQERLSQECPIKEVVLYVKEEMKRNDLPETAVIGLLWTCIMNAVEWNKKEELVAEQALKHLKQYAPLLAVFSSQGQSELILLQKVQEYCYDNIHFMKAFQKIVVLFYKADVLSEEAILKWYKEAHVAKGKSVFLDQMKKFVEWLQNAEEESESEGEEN
active: volasertib -0.367 | [13] -0.298
inactive: [1] 0.009 | [2] -0.007 | [3] 0.043 | [4] 0.062 | Nexturastat A -0.034 | vemurafenib 0.012 | [5] 0.058 | [6] -0.025 | givinostat 0.011 | barasertib 0.044 | [7] -0.193 | [8] 0.042 | epoxomicin 0.043 | [9] -0.019 | [10] -0.016 | [11] 0.02 | rosiglitazone 0.046 | [12] -0.037

APLP2 (UniProt Q06481)
Chain of UniProt Q06481 (Q06481 whole entry, looked up): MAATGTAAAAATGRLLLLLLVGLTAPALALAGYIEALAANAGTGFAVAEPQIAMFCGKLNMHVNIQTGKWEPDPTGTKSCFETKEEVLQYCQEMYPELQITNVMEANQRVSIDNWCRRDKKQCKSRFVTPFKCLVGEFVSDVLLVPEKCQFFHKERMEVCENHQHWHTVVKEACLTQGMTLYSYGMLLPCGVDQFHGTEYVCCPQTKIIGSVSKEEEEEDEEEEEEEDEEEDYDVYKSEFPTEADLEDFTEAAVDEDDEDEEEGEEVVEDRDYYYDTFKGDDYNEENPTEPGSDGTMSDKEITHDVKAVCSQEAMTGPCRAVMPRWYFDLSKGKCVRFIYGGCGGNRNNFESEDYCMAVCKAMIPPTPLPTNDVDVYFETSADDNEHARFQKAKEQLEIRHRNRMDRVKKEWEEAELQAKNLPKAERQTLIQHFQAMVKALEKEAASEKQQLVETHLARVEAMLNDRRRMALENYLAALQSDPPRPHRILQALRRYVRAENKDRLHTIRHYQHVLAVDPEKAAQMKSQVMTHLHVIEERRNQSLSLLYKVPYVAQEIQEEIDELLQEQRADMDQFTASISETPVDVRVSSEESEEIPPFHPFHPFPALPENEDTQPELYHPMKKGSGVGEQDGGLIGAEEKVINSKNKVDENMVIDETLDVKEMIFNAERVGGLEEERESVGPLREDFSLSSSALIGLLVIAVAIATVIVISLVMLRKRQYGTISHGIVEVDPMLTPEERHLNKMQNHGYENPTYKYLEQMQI
inactive: [1] 0.088 | [2] -0.043 | [3] -0.003 | [4] -0.009 | Nexturastat A -0.053 | vemurafenib -0.033 | [5] 0.011 | [6] 0.018 | givinostat -0.041 | barasertib -0.04 | [7] 0.076 | volasertib -0.04 | [8] -0.092 | epoxomicin 0.017 | [9] 0.089 | [10] 0.006 | [11] -0.106 | rosiglitazone -0.026 | [12] -0.004 | [13] 0.179

ARL3 (UniProt P36405)
Chain of UniProt P36405 (P36405 whole entry, looked up): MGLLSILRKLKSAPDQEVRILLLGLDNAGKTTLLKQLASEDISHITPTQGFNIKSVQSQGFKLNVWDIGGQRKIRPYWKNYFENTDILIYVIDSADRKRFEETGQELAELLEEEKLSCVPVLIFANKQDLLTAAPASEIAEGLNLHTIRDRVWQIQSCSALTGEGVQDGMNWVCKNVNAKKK
inactive: [1] -0.016 | [2] 0.018 | [3] 0.016 | [4] 0.025 | Nexturastat A -0.063 | vemurafenib 0.002 | [5] 0.059 | [6] -0.033 | givinostat 0.005 | barasertib -0.022 | [7] 0.036 | volasertib 0.046 | [8] 0.001 | epoxomicin -0.01 | [9] -0.001 | [10] -0.005 | [11] -0.014 | rosiglitazone 0.008 | [12] -0.098 | [13] -0.018

AMFR (UniProt Q9UKV5)
inactive: [1] -0.013 | [2] 0.01 | [3] -0.029 | [4] -0.104 | Nexturastat A -0.033 | vemurafenib 0.005 | [5] 0.009 | [6] -0.042 | givinostat 0.086 | barasertib 0.041 | [7] -0.205 | volasertib -0.215 | [8] 0.044 | epoxomicin 0.049 | [9] -0.059 | [10] 0 | [11] -0.007 | rosiglitazone 0.022 | [12] 0.01 | [13] -0.055

BRD8 (UniProt Q9H0E9)
inactive: [1] 0.002 | [2] 0.026 | [3] -0.01 | [4] 0.017 | Nexturastat A -0.098 | vemurafenib 0.027 | [5] 0.01 | [6] 0.002 | givinostat -0.153 | barasertib -0.026 | [7] 0.038 | volasertib -0.044 | [8] -0.013 | epoxomicin 0.039 | [9] 0.035 | [10] 0.043 | [11] -0.044 | rosiglitazone 0.003 | [12] 0.025 | [13] -0.063

AGPAT3 isoform 3 (UniProt Q9NRZ7)
Chain of UniProt Q9NRZ7 (Q9NRZ7 whole entry, looked up): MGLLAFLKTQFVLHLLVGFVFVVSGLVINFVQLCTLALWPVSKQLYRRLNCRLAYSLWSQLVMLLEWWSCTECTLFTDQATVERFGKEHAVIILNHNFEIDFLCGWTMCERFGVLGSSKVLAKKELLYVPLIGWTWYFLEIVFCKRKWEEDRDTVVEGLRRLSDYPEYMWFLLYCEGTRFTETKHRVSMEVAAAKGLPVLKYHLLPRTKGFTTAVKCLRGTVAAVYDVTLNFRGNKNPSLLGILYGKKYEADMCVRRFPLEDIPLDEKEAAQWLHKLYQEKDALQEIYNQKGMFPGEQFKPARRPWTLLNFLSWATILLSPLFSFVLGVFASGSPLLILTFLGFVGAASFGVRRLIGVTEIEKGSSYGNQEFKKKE
inactive: [1] 0.019 | [2] 0 | [3] 0.016 | [4] 0.003 | Nexturastat A -0.076 | vemurafenib -0.001 | [5] 0.043 | [6] -0.039 | givinostat 0.008 | barasertib 0.057 | [7] -0.095 | [8] 0.017 | epoxomicin 0.02 | [9] 0.004 | [10] -0.082 | [11] 0.012 | rosiglitazone 0.011 | [12] -0.069 | [13] 0.001
active: volasertib -0.211

BRIX1 (UniProt Q8TDN6)
inactive: [1] 0.038 | [2] -0.061 | [3] -0.09 | [4] -0.134 | Nexturastat A 0.37 | vemurafenib -0.11 | [5] 0.008 | [6] 0.159 | givinostat 0.15 | barasertib -0.197 | [7] 0.166 | volasertib 0.317 | [8] 0.048 | epoxomicin -0.343 | [9] -0.041 | [10] 0.31 | [11] -0.143 | rosiglitazone -0.266 | [12] 0.36 | [13] 0.481

ARL6IP6 (UniProt Q8N6S5)
Chain of UniProt Q8N6S5 (Q8N6S5 whole entry, looked up): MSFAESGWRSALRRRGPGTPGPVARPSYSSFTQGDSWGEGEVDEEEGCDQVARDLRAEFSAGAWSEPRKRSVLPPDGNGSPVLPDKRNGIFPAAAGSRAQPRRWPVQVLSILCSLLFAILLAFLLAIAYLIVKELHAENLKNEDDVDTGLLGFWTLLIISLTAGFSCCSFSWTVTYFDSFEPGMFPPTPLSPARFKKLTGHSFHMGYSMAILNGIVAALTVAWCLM
inactive: [1] -0.112 | [2] -0.038 | [3] 0.009 | [4] -0.071 | Nexturastat A 0.106 | vemurafenib 0 | [5] 0.049 | [6] 0.034 | givinostat 0.099 | barasertib -0.048 | [7] 0.154 | volasertib -0.007 | [8] -0.043 | epoxomicin -0.086 | [9] -0.074 | [10] 0.004 | [11] 0.004 | rosiglitazone 0.005 | [12] 0.029 | [13] 0.01
